# According to PubChem BioAssay (Tox21):
# Unmarked numbers belong to inactive results. Records with an inconclusive call do not appear. Entries that show only a call come without a potency. Activity calls are given as the source filed them. Calls come from the whole dose curve; as a rule, active = well fitted curve in the direction sought with a large enough effect in the repeat runs; inconclusive = weak or mixed curves; inactive = no such curve, though single readings can be large; an effect the other way counts as inactive or inconclusive.
# Assays:
# [1] = A CellTox Green Cytotoxicity Assay to monitor cytotoxicity in HEK293 cells - 40 hour (AID 1224871); note: nearly all actives have a fitted effect of over 45% in size; note: potency is the fitted concentration of half-maximal effect
# Procedure, shortened: (§1)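 Cytotoxicity was tracked continuously in HEK293 cells by a DNA-binding dye excluded from viable cells. Compounds were transferred in DMSO 5 h after seeding; fluorescence was recorded at intervals up to 40 h.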
# [2] = qHTS RealTime-Glo MT Cell Viability Assay in HEK293 cells - 16 hour (AID 1224872); note: top concentration of the series differs between compounds; nearly all actives have a fitted effect of over 50% in size
# Procedure, shortened: (§2)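 Luminescence generated by NanoLuc from substrate produced by living HEK293 cells served as the viability signal. Each value reflects the reading at its stated time point during continuous 40 h compound exposure at 37 C.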
# [3] = qHTS RealTime-Glo MT Cell Viability Assay in HepG2 cells - 8 hour (AID 1224873); note: nearly all actives have a fitted effect of over 55% in size
# Procedure, shortened: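 HepG2 cells mixed with RealTime-Glo MT reagents (NanoLuc plus cell-permeant prosubstrate) were seeded at 600 cells/well, incubated 5 h at 37 C/5% CO2, then pinned with compounds in DMSO; nonlytic luminescence tracked viability during 40 h treatment.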
# [4] = qHTS RealTime-Glo MT Cell Viability Assay in HEK293 cells - 40 hour (AID 1224874); conditions: RealTime-Glo luminescence; max response: active compounds read low; note: nearly all actives have a fitted effect of over 50% in size
# Procedure, shortened: (§3)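 Nonlytic bioluminescent viability monitoring. HEK293 at 600 cells/well with reagent; 5 h settle; compound transfer by pintool; plates held at 37 C and read at set time points.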
# [5] = A CellTox Green Cytotoxicity Assay to monitor cytotoxicity in HEK293 cells - 24 hour (AID 1224875); note: nearly all actives have a fitted effect of over 45% in size; note: potency is the fitted concentration of half-maximal effect
# Procedure, shortened: as §1
# [6] = A CellTox Green Cytotoxicity Assay to monitor cytotoxicity in HepG2 cells - 16 hour (AID 1224876); note: nearly all actives have a fitted effect of over 45% in size
# Procedure, shortened: (§4)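 Real-time, homogeneous cytotoxicity readout: dead-cell DNA staining by CellTox Green in HepG2 monolayers, fluorescence measured at timed intervals up to 40 h of continuous compound exposure.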
# [7] = A CellTox Green Cytotoxicity Assay to monitor cytotoxicity in HepG2 cells - 24 hour (AID 1224878); note: nearly all actives have a fitted effect of over 45% in size
# Procedure, shortened: as §4
# [8] = A CellTox Green Cytotoxicity Assay to monitor cytotoxicity in HepG2 cells - 40 hour (AID 1224879); note: nearly all actives have a fitted effect of over 40% in size
# Procedure, shortened: as §4
# [9] = qHTS RealTime-Glo MT Cell Viability Assay in HEK293 cells - 0 hour (AID 1224880)
# Procedure, shortened: as §3
# [10] = A CellTox Green Cytotoxicity Assay to monitor cytotoxicity in HEK293 cells - 32 hour (AID 1224881); note: nearly all actives have a fitted effect of over 40% in size; note: potency is the fitted concentration of half-maximal effect
# Procedure, shortened: as §1
# [11] = A CellTox Green Cytotoxicity Assay to monitor cytotoxicity in HepG2 cells - 0 hour (AID 1224882); note: nearly all actives have a fitted effect of over 35% in size
# Procedure, shortened: as §4
# [12] = A CellTox Green Cytotoxicity Assay to monitor cytotoxicity in HepG2 cells - 32 hour (AID 1224883); note: nearly all actives have a fitted effect of over 50% in size
# Procedure, shortened: as §4
# [13] = A CellTox Green Cytotoxicity Assay to monitor cytotoxicity in HEK293 cells - 8 hour (AID 1224884); note: nearly all actives have a fitted effect of over 35% in size
# Procedure, shortened: as §1
# [14] = qHTS RealTime-Glo MT Cell Viability Assay in HepG2 cells - 16 hour (AID 1224885); note: nearly all actives have a fitted effect of over 50% in size
# Procedure, shortened: (§5)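 Tox21 10K library screened in qHTS format on HepG2 cells carrying RealTime-Glo reagents. Compounds were added after a 5 h preincubation, and the luminescent signal from continuous culture was measured repeatedly during 40 h treatment.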
# [15] = qHTS RealTime-Glo MT Cell Viability Assay in HEK293 cells - 24 hour (AID 1224886)
# Procedure, shortened: as §2
# [16] = qHTS RealTime-Glo MT Cell Viability Assay in HEK293 cells - 8 hour (AID 1224887)
# Procedure, shortened: as §3
# [17] = A CellTox Green Cytotoxicity Assay to monitor cytotoxicity in HEK293 cells - 16 hour (AID 1224888); note: nearly all actives have a fitted effect of over 35% in size
# Procedure, shortened: as §1
# [18] = qHTS RealTime-Glo MT Cell Viability Assay in HepG2 cells - 0 hour (AID 1224889); note: nearly all actives have a fitted effect of over 50% in size
# Procedure, shortened: as §5
# [19] = A CellTox Green Cytotoxicity Assay to monitor cytotoxicity in HepG2 cells - 8 hour (AID 1224890); note: nearly all actives have a fitted effect of over 45% in size
# Procedure, shortened: as §4
# [20] = qHTS RealTime-Glo MT Cell Viability Assay in HepG2 cells - 32 hour (AID 1224877); note: nearly all actives have a fitted effect of over 55% in size
# Procedure, shortened: as §5
SMILES,Potency [1],Potency [2],Potency [3],max response [4] [%],Potency [5],Potency [6],Potency [7],Potency [8],outcome [9],Potency [10],outcome [11],Potency [12],Potency [13],Potency [14],Potency [15],Potency [16],Potency [17],Potency [18],Potency [19],Potency [20]
N#Cc1ccncc1,inactive,inactive,inactive,11.4,inactive,inactive,inactive,inactive,inactive,inactive,inactive,inactive,inactive,inactive,inactive,inactive,inactive,inactive,inactive,–
COc1cc(C[C@@H](C)N)c(OC)cc1C,inactive,inactive,inactive,-9.2,inactive,inactive,inactive,inactive,inactive,inactive,–,inactive,inactive,inactive,inactive,inactive,–,inactive,inactive,inactive
N#CCNCC#N,inactive,inactive,inactive,3.83,inactive,inactive,inactive,inactive,inactive,inactive,–,inactive,inactive,inactive,inactive,inactive,–,inactive,inactive,inactive
O=C(N[C@H]1CN2CCC1CC2)c1cc2ccoc2cn1,inactive,inactive,inactive,8.57,inactive,inactive,–,–,inactive,inactive,inactive,–,inactive,inactive,inactive,inactive,inactive,inactive,inactive,inactive
COC(=O)C(C)Oc1ccc(Oc2ccc(Cl)cc2Cl)cc1 (stereo unspecified),inactive,inactive,inactive,-8.07,inactive,inactive,inactive,inactive,inactive,inactive,–,inactive,inactive,inactive,inactive,inactive,–,–,inactive,inactive
Nc1c(Br)cc([N+](=O)[O-])cc1[N+](=O)[O-],inactive,inactive,inactive,-10.5,inactive,inactive,inactive,inactive,inactive,inactive,–,inactive,inactive,inactive,inactive,inactive,–,inactive,inactive,–
ClC(Cl)(Cl)C(Cl)(Cl)Cl,inactive,inactive,inactive,2.47,inactive,inactive,inactive,inactive,inactive,inactive,inactive,inactive,–,inactive,inactive,inactive,inactive,inactive,inactive,–
COC(=O)C1=CCCN(C)C1,inactive,inactive,inactive,3.81,inactive,–,inactive,inactive,inactive,inactive,inactive,–,inactive,inactive,inactive,inactive,inactive,inactive,inactive,inactive
CCCSP(=O)(OCC)Oc1ccc(Br)cc1Cl (stereo unspecified),inactive,inactive,inactive,-3.49,inactive,inactive,inactive,inactive,inactive,inactive,–,inactive,inactive,inactive,inactive,inactive,–,inactive,inactive,inactive
CNC(=O)Oc1c(C(C)(C)C)cc(C)cc1C(C)(C)C,inactive,inactive,inactive,-2.73,inactive,inactive,inactive,inactive,inactive,–,inactive,inactive,–,inactive,inactive,inactive,inactive,inactive,inactive,inactive
CCOC(=O)N(C)C(=O)CSP(=S)(OCC)OCC,inactive,inactive,inactive,-10,inactive,inactive,inactive,inactive,inactive,inactive,inactive,inactive,–,inactive,inactive,inactive,inactive,–,inactive,inactive
COc1cc(OC)nc(Oc2cccc(Oc3nc(OC)cc(OC)n3)c2C(=O)O)n1,inactive,inactive,inactive,-0.579,inactive,inactive,inactive,inactive,inactive,inactive,–,inactive,inactive,inactive,inactive,inactive,inactive,inactive,inactive,–
CC(C)COP(=O)(OCC(C)C)OCC(C)C,inactive,inactive,inactive,0.408,inactive,inactive,inactive,inactive,–,inactive,inactive,inactive,–,inactive,inactive,inactive,inactive,inactive,inactive,–
COc1cc(OC)nc(Sc2cccc(Cl)c2C(=O)O)n1,inactive,inactive,inactive,16.2,inactive,inactive,inactive,inactive,inactive,inactive,–,inactive,inactive,inactive,inactive,inactive,inactive,–,inactive,inactive
COc1ncc(F)c2nc(S(=O)(=O)Nc3c(F)cccc3F)nn12,13.9 µM (active),inactive,inactive,6.8,12.4 µM (active),inactive,inactive,inactive,inactive,13.9 µM (active),inactive,inactive,–,inactive,inactive,inactive,–,inactive,–,inactive
